Test results: PubChem BioAssay (NCI)
About 79,000 compounds went through this panel and 15% of them were active in at least one assay; those are over-represented in the sample as a whole. Active and inactive are the calls of the source. No stated cut-off is given here; in the data, active means growth inhibition above about 70%; inactive means the rest.

Experiments:
[1] = NCI Yeast Anticancer Drug Screen. Data for the rad52 strain (AID 147);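 further: 0% = growth of vehicle-treated control cultures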; conditions: S. cerevisiae rad52 mutant growth inhibition, hits give high values
Summary of the method: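 Vehicle-treated cultures served as the reference for growth inhibition of compound-exposed yeast bearing a DNA repair mutation.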

[2] = NCI Yeast Anticancer Drug Screen. Data for the wt1 strain (AID 149);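 further: 0% = growth of vehicle-treated wt1 cultures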; conditions: S. cerevisiae wt1 strain (SPY 50644) growth inhibition, hits give high values
Summary of the method: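 Using yeast strain wt1, compound-induced growth inhibition was determined against vehicle-treated cultures.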

[3] = NCI Yeast Anticancer Drug Screen. Data for the rad50EPP+ strain (AID 151);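 further: 0% = growth of vehicle-treated control cultures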; conditions: S. cerevisiae rad50 mutant strain, hits give high values
Summary of the method: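 In this screen, rad50EPP+ yeast were exposed to compounds. Growth inhibition was scored against vehicle-treated controls.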

[4] = NCI Yeast Anticancer Drug Screen. Data for the mgt1 strain (AID 153); conditions: S. cerevisiae mgt1 mutant growth inhibition, hits give high values
Summary of the method: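 mgt1 strain exposed; growth vs vehicle control recorded as inhibition.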

[5] = NCI Yeast Anticancer Drug Screen. Data for the rad50 strain (AID 155);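 further: 0% = growth of vehicle-only cultures of the same strain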; conditions: S. cerevisiae rad50 strain growth inhibition, hits give high values
Summary of the method: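 Relative growth inhibition (compound vs vehicle) was measured in yeast with a defined repair-gene alteration.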

[6] = NCI Yeast Anticancer Drug Screen. Data for the mec2-1 strain (AID 157); conditions: S. cerevisiae mec2-1 strain, hits give high values
Summary of the method: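 Vehicle-treated cultures served as reference for growth inhibition of compound-exposed mec2-1 yeast.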

[7] = NCI Yeast Anticancer Drug Screen. Data for the rad14 strain (AID 159);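 further: 0% = growth of vehicle-treated control cultures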; conditions: S. cerevisiae rad14 strain growth inhibition, hits give high values
Summary of the method: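 Screen for anticancer potential: a yeast strain altered in DNA damage repair is grown with compound, and reduced growth is quantified against vehicle controls.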

[8] = NCI Yeast Anticancer Drug Screen. Data for the sgs1 mgt1 strain (AID 161);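 further: 0% = growth of cultures given vehicle only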; conditions: S. cerevisiae sgs1 mgt1 strain, hits give high values
Summary of the method: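 Mutant yeast exposed to compound; growth scored against vehicle-only wells.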

[9] = NCI Yeast Anticancer Drug Screen. Data for the CLN2oe strain (AID 163);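 further: 0% = growth of vehicle-only control cultures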; conditions: S. cerevisiae CLN2oe strain, hits give high values
Summary of the method: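 Inhibition relative to vehicle-treated yeast is reported. Cells: strain with genetic alteration in cell-cycle control, grown with compound.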

[10] = NCI Yeast Anticancer Drug Screen. Data for the bub3 strain (AID 167); conditions: S. cerevisiae bub3 mutant strain, hits give high values
Summary of the method: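 Screening used yeast with an engineered genetic alteration affecting cell cycle control. Compound-exposed cultures were compared with vehicle cultures, and reduced growth was taken as inhibition.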

[11] = NCI Yeast Anticancer Drug Screen. Data for the wt2 strain (AID 169);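 further: 0% = growth of vehicle-treated yeast cultures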; conditions: S. cerevisiae wt2 strain growth inhibition, hits give high values
Summary of the method: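 Inhibition of yeast growth was determined after compound treatment, normalised to controls receiving only vehicle.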

[12] = NCI Yeast Anticancer Drug Screen. Data for the mlh1 strain (AID 171);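 further: 0% = growth of vehicle-treated control cultures of the same strain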; conditions: S. cerevisiae mlh1 strain growth inhibition, hits give high values
Summary of the method: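 Vehicle-normalised growth inhibition of a repair- or checkpoint-altered yeast strain following compound treatment.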

[13] = NCI Yeast Anticancer Drug Screen. Data for the sgs1 strain (AID 173);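 further: 0% = growth of vehicle-only control cultures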; conditions: S. cerevisiae sgs1 mutant, hits give high values
Summary of the method: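 Screen format: yeast with repair or checkpoint alterations, compound exposure, growth read relative to vehicle.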

[14] = NCI Yeast Anticancer Drug Screen. Data for the mlh1 rad18 strain (AID 175); conditions: S. cerevisiae mlh1 rad18 strain growth inhibition, hits give high values
Summary of the method: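 Vehicle-treated cultures served as the reference for growth inhibition in a yeast strain carrying DNA damage repair alterations exposed to each compound.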

[15] = NCI Yeast Anticancer Drug Screen. Data for the rad18 strain (AID 177); conditions: S. cerevisiae rad18 mutant growth inhibition, hits give high values
Summary of the method: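 Test articles were incubated with altered yeast defective in DNA damage repair. Results are given as inhibition of growth versus vehicle.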

[16] = NCI Yeast Anticancer Drug Screen. Data for the cln2 rad14 strain (AID 165);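 further: 0% = growth equal to vehicle treated cultures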; conditions: S. cerevisiae cln2 rad14 strain, hits give high values
Summary of the method: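 Each compound was tested on cln2 rad14 yeast. Inhibition of growth was calculated against vehicle-exposed controls.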

[17] = at 5.0 µM (retest, dose inferred, filed as 0.5)
[18] = at 50.0 µM (retest, dose inferred, filed as 5.0)

Measured: growth inhibition

C/C=C/SC(=Nc1ccccc1)Nc1ccccc1
active: [1]; at 100.0 µM 99% | [2]; at 100.0 µM 97% | [4]; at 100.0 µM 98% | [5]; [18] 78% | [5]; at 50.0 µM 88% | [5]; at 100.0 µM 98% | [6]; at 100.0 µM 98% | [7]; at 100.0 µM 99% | [8]; [18] 71% | [8]; at 50.0 µM 90.8% | [9]; at 100.0 µM 97% | [10]; at 50.0 µM 92.5% | [10]; at 100.0 µM 98% | [11]; at 100.0 µM 98% | [12]; at 100.0 µM 98% | [13]; at 100.0 µM 98% | [14]; [18] 70% | [15]; at 100.0 µM 98%
inactive: [1]; at 1.2 µM -3% | [1]; at 3.7 µM -5% | [1]; at 11.0 µM -6% | [1]; at 33.0 µM -6% | [2]; at 1.2 µM -3% | [2]; at 3.7 µM 0% | [2]; at 11.0 µM -7% | [2]; at 33.0 µM -15% | [3]; at 1.2 µM 3% | [3]; at 3.7 µM 3% | [3]; at 11.0 µM 11% | [3]; at 33.0 µM 23% | [3]; at 100.0 µM 39% | [4]; at 1.2 µM -6% | [4]; at 3.7 µM -8% | [4]; at 11.0 µM -9% | [4]; at 33.0 µM -13% | [5]; at 1.2 µM -5% | [5]; at 3.7 µM -7% | [5]; [17] -10% | [5]; at 11.0 µM -7% | [5]; at 33.0 µM -8% | [6]; at 1.2 µM -6% | [6]; at 3.7 µM -5% | [6]; [17] -9% | [6]; at 11.0 µM -9% | [6]; at 33.0 µM -8% | [6]; [18] 67% | [6]; at 50.0 µM 49.2% | [7]; at 1.2 µM -4% | [7]; at 3.7 µM -4% | [7]; at 11.0 µM -5% | [7]; at 33.0 µM -4% | [8]; [17] -5% | [9]; at 1.2 µM -9% | [9]; at 3.7 µM -18% | [9]; at 11.0 µM -15% | [9]; at 33.0 µM -24% | [10]; at 1.2 µM 10% | [10]; at 3.7 µM 8% | [10]; [17] 10% | [10]; at 11.0 µM 7% | [10]; at 33.0 µM -12% | [10]; [18] 36% | [11]; at 1.2 µM -3% | [11]; at 3.7 µM -3% | [11]; at 11.0 µM -7% | [11]; at 33.0 µM -9% | [12]; at 1.2 µM -4% | [12]; at 3.7 µM -3% | [12]; at 11.0 µM -6% | [12]; at 33.0 µM -5% | [13]; at 1.2 µM -4% | [13]; at 3.7 µM -5% | [13]; at 11.0 µM -7% | [13]; at 33.0 µM -3% | [14]; [17] -10% | [14]; at 50.0 µM 66.3% | [15]; at 1.2 µM -2% | [15]; at 3.7 µM -5% | [15]; at 11.0 µM -8% | [15]; at 33.0 µM -9%

COc1c(O)c(C=O)c(Br)c(C=O)c1O
active: [1]; at 100.0 µM 91% | [3]; at 11.0 µM 75% | [3]; at 33.0 µM 95% | [3]; at 100.0 µM 99% | [4]; at 100.0 µM 82% | [5]; [18] 97% | [5]; at 50.0 µM 98.2% | [5]; at 100.0 µM 86% | [6]; [18] 98% | [6]; at 50.0 µM 82.1% | [6]; at 100.0 µM 95% | [7]; at 100.0 µM 83% | [9]; at 100.0 µM 90% | [16]; [18] 95% | [10]; [18] 98% | [10]; at 50.0 µM 98.9% | [10]; at 100.0 µM 97%
inactive: [1]; at 1.2 µM 2% | [1]; at 3.7 µM 6% | [1]; at 11.0 µM 17% | [1]; at 33.0 µM 49% | [2]; at 1.2 µM 0% | [2]; at 3.7 µM 5% | [2]; at 11.0 µM 4% | [2]; at 33.0 µM 17% | [2]; at 100.0 µM 68% | [3]; at 1.2 µM 24% | [3]; at 3.7 µM 43% | [4]; at 1.2 µM -2% | [4]; at 3.7 µM 0% | [4]; at 11.0 µM 8% | [4]; at 33.0 µM 30% | [5]; at 1.2 µM 4% | [5]; at 3.7 µM 7% | [5]; [17] 16% | [5]; at 11.0 µM 15% | [5]; at 33.0 µM 47% | [6]; at 1.2 µM 3% | [6]; at 3.7 µM 6% | [6]; [17] 16% | [6]; at 11.0 µM 14% | [6]; at 33.0 µM 47% | [7]; at 1.2 µM 1% | [7]; at 3.7 µM 4% | [7]; at 11.0 µM 11% | [7]; at 33.0 µM 42% | [9]; at 1.2 µM 2% | [9]; at 3.7 µM 0% | [9]; at 11.0 µM 17% | [9]; at 33.0 µM 40% | [16]; [17] 12% | [16]; at 50.0 µM 66.5% | [10]; at 1.2 µM -4% | [10]; at 3.7 µM -1% | [10]; [17] -1% | [10]; at 11.0 µM 3% | [10]; at 33.0 µM 54% | [11]; at 1.2 µM -1% | [11]; at 3.7 µM 2% | [11]; at 11.0 µM 5%
